Bioassay records (PubChem)
TGFb inhibitor: inhibitors of TGF-b signaling; AID 588855; 1.2% of 410,000 active; Potency, µM (top dose mostly 46.1 µM), most hits filed as inhibitors; HepG2 CAGA-GFP TGF-b/SMAD3 reporter, GFP fluorescence, 18 h; TGF-beta stimulated, 500 pg/mL final; note: nearly all actives have a fitted effect of over 65% in size
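GFP signal (ex488/em500-530) from TGF-beta-stimulated HEPG2 CAGA-GFP cells, 500 pg/mL final, 18 h at 37 degrees C in DMEM plus 1% FBS, normalized to unstimulated and DMSO-stimulated controls.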
ATXN viability: viability counter-screen for ATXN expression inhibitors; S2 cells (HEK-293 line with an ATXN2-luciferase reporter) viability, CellTiter-Fluor protease fluorescence, 24 h; AID 651635; Potency, µM (highest dose often 56.7 µM), actives largely listed as cytotoxic; 0.49% of 400,000 active; note: nearly all actives have a fitted effect of over 40% in size
KB-V1 MDR tox: kills drug-selected multidrug resistant KB-V1 cells. KB-V1 MDR cells viability, CellTiter-Glo, 72 h. Potency, µM (series often up to 46.1 µM), usual class: cytotoxic. 3.4% of 400,000 active; note: nearly all actives have a fitted effect of over 60% in size
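Potencies derive from concentration-effect curves fitted to normalized luminescence (CellTiter-Glo) of KB-V1 cells treated for 72 h at 37 degrees C in phenol-red-free DMEM containing 10% FBS.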
KB-3-1 tox: KB-3-1 parental cell cytotoxicity; KB-3-1 viability, CellTiter-Glo ATP luminescence, 72 h; Potency, µM (series often up to 46.1 µM), hits mostly cytotoxic; 1.4% of 400,000 active; AID 1347075; note: nearly all actives have a fitted effect of over 60% in size
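Cytotoxicity measured as CellTiter-Glo luminescence after 72 h at 37 C. Compound titrations were pinned onto drug-naive KB-3-1 parental adenocarcinoma cells grown in DMEM with 10% FBS, and normalized data fitted to concentration-response curves.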
HepG2 tox: counter-screen for TGF-b inhibitors: cytotoxicity in HepG2 cells | 0.76% of 410,000 active | AID 588856 | HepG2 CAGA-GFP viability, ATP luminescence, 18 h | Potency, µM (series often up to 46.1 µM), actives largely listed as cytotoxic
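HepG2 CAGA-GFP cells (1000/well, DMEM with 1% FBS) received compound, then TGF-beta at 500 pg/mL final, and were incubated 18 hours at 37 degrees C. Viability was read by CellTiter-Glo luminescence. Media-only wells were set as complete cell-killing and DMSO as no toxicity.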
ATXN2 expr inh: reduces ATXN2 reporter expression in HEK-293 cells; Potency, µM (doses to about 57 µM), actives largely listed as inhibitors; HEK-293 ATXN2-luciferase reporter, luminescence, 24 h; 0.72% of 360,000 active; note: nearly all actives have a fitted effect of over 55% in size
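qHTS (up to 57 uM final) was run with 24 h compound exposure of reporter cells at 37 °C. Each well was multiplexed: SteadyGlo luminescence measured ATXN2-luciferase expression after a fluorogenic Gly-Phe-AFC viability readout (25 uM final).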
Each line names hits and unclear results; the compound was inactive in the other large screens. Compounds with a hit are over-represented: about 5.9% of the library has one in this group of screens. Calls come from the whole dose curve; as a rule, active = well fitted curve in the direction sought with a large enough effect; inconclusive = small, poorly fitted or top-dose-only effect, or another doubt; inactive = no such curve, though single readings can be large; an effect the other way counts as inactive or inconclusive.

COC(=O)CSC1=C(C#N)C(c2cccc(OC)c2)CC(=O)N1 (centres undefined)	ATXN viability inconclusive, KB-V1 MDR tox inconclusive, KB-3-1 tox inconclusive
Cc1oc2c(c1C(=O)O)C(=O)c1ccccc1C2=O	TGFb inhibitor 5µM, KB-3-1 tox inconclusive, HepG2 tox 7.1µM
CC(C)(C)OC(=O)NCc1ccc(NC(=O)c2nc[nH]c2C(=O)NCCNC(=O)c2[nH]cnc2C(=O)Nc2ccc(CNC(=O)OC(C)(C)C)cc2)cc1	ATXN viability inconclusive
Cc1cccc2cc3c(N)c(C(=O)N4CCOCC4)sc3nc12	KB-V1 MDR tox 3.7µM, KB-3-1 tox 2.9µM
CC(C)(C)c1ccc(C(=O)NCCCN2CCN(CCCNC(=O)c3ccc(C(C)(C)C)cc3)CC2)cc1	TGFb inhibitor inconclusive, ATXN viability 28.2µM, KB-V1 MDR tox 18.4µM, KB-3-1 tox inconclusive, ATXN2 expr inh inconclusive
CCOC(=O)c1ccc(NC(=O)CC2C(=O)N(c3ccc(F)cc3)C(=O)N2CCC(C)C)cc1 (centres undefined)	KB-V1 MDR tox inconclusive, KB-3-1 tox 20.6µM
CCCCc1nn2c(=O)cc(COC(=O)CNC(=O)c3ccccc3C)nc2s1	none
O=S(=O)(c1cccc(Cl)c1)N1CCC(c2nc3ccccc3[nH]2)CC1	KB-V1 MDR tox 8.2µM
Cc1ccc(NC(=O)/C=C/c2ccc(S(=O)(=O)N3CCOCC3)cc2)cc1S(=O)(=O)N(C)C	ATXN viability inconclusive, KB-3-1 tox inconclusive, ATXN2 expr inh 28µM
COC(=O)c1cccc(NC(=O)C23CC4CC(C2)CC(n2cncn2)(C4)C3)c1	KB-V1 MDR tox 21µM
CCOc1ccc(-c2cc3c(=O)n(CC(=O)NCc4ccc(Cl)cc4)ccn3n2)cc1	none
Nc1c(C(=O)N2CCOCC2)sc2nc(N3CCOCC3)c3c(c12)CCCC3	none (no result: ATXN2 expr inh)
Cc1nc(C)c(C(=O)N2CCCC(C(=O)c3ccc4ccccc4c3)C2)s1 (centres undefined)	none (no result: ATXN viability)
COc1cccc(OCC(=O)Nc2ccncc2)c1	KB-3-1 tox inconclusive
CC(C)(C)OC(=O)NCCCCCNC(=O)c1nc[nH]c1C(=O)NCc1ccc(CNC(=O)OC(C)(C)C)cc1	TGFb inhibitor inconclusive, ATXN viability 15.8µM, KB-V1 MDR tox inconclusive, KB-3-1 tox inconclusive, ATXN2 expr inh 20µM
O=C(CCN1N=C(c2ccccc2)CCC1=O)NCCc1ccc(Cl)cc1	TGFb inhibitor inconclusive (no result: ATXN viability, KB-V1 MDR tox, KB-3-1 tox, ATXN2 expr inh)
COc1cccc(-c2cc(C(=O)NCCc3ccc(OC)c(OC)c3)no2)c1	none
CN(Cc1ccccc1)C(=O)CCSc1nc(-c2ccc3c(c2)OCO3)cc(C(F)(F)F)n1	KB-V1 MDR tox 2.6µM
CC(C)c1cccc(C(C)C)c1NC1=NS(=O)(=O)c2ccccc21	ATXN viability inconclusive
C=CCSC1=C(C#N)C(c2ccccc2Cl)C(C(=O)c2cccs2)C(O)(C(F)(F)F)N1 (centres undefined)	TGFb inhibitor inconclusive, KB-V1 MDR tox 16.4µM, KB-3-1 tox inconclusive
COc1ccccc1NS(=O)(=O)c1ccc2oc(SCc3ccc(C#N)cc3)nc2c1	TGFb inhibitor inconclusive, KB-V1 MDR tox 9.2µM
Cn1c(Cc2ccccc2)nnc1SCC(=O)N1CCCCC1	none
Cc1ccc([N+](=O)[O-])cc1NC(=O)CCc1ccccc1	none
O=C(Oc1cccc2c(O)cccc12)c1ccccc1	TGFb inhibitor 14µM, ATXN viability inconclusive
COc1ccc(-c2noc(CSc3nnc(CCc4ccccc4)n3-c3ccccc3)n2)cc1OC	ATXN viability inconclusive, KB-V1 MDR tox 23µM
COc1ccc(O)c(-c2cc(-c3cccc(Br)c3)n[nH]2)c1	TGFb inhibitor inconclusive, KB-V1 MDR tox inconclusive
CCCCCCSc1ccc(-c2nc3ccc(Cl)cn3c2NCCCC)cc1OC	TGFb inhibitor inconclusive
C#C[C@]1(O)CC[C@H]2[C@@H]3CCc4cc(OC5CCCC5)ccc4[C@H]3CC[C@@]21C	ATXN viability 32µM, KB-3-1 tox inconclusive, ATXN2 expr inh inconclusive
Cc1ccc(C(=O)Nc2nc3ccccc3[nH]2)cc1	KB-V1 MDR tox inconclusive, KB-3-1 tox inconclusive, ATXN2 expr inh 3.5µM
